SARS PLP yeast = blocks SARS-CoV papain-like protease in a yeast assay. Potency, µM (series often up to 32.9 µM), actives largely listed as activators. S. cerevisiae expressing SARS-CoV PLpro, growth rescue. actives 0.19% (n = 330,000); calls by dose curve; note: nearly all actives have a fitted effect of over 55% in size
Pf growth 96h = P. falciparum growth inhibition at 96 hour, primary screen for plastid delayed-death inhibitors; AID 504834; actives 6.9% (n = 320,000); P. falciparum luciferase reporter growth, 96 h; Potency, µM (top dose mostly 28.7 µM), actives largely listed as inhibitors
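Luminescence readout: decreased luciferase signal marks inhibited growth of reporter-expressing P. falciparum in infected red cells (2% hematocrit, 0.05% parasitemia final), exposed to compound two generations (96 h, 37 C, 5% CO2).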
AmpC inh no detg = blocks E. coli AmpC beta-lactamase in detergent-free assay | P00811 | AmpC nitrocefin hydrolysis, absorbance 480 nm, 0.0001% Triton | Potency, µM (top dose mostly 57.1 µM), most hits filed as inhibitors | actives 0.52% (n = 330,000) | AID 485341; note: nearly all actives have a fitted effect of over 20% in size
Target sequence (P00811 whole entry, looked up): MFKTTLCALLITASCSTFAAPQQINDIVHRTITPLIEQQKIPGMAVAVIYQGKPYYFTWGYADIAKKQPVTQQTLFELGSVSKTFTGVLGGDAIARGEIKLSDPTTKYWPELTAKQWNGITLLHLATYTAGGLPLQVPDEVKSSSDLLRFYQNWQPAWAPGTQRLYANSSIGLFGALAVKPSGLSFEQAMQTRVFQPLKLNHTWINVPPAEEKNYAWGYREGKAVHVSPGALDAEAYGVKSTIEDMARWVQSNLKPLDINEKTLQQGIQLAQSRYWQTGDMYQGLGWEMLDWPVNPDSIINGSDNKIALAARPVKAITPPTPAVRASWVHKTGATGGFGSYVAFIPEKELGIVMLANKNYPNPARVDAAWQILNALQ
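20 mM phosphate pH 7.0 + 0.01% (detergent screen) or 0.0001% Triton X-100; 5.3 nM AmpC reagent; cpd preinc 15 min RT; nitrocefin (800 uM stock) to start; A480 q20 s × 4 min; Activity was normalised to no-enzyme and no-compound control wells.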
Pf growth 48h = inhibits P. falciparum growth in the first generation, 48 h | actives 5.9% (n = 310,000) | P. falciparum luciferase growth in erythrocytes, 48 h | AID 504832 | Potency, µM (titrated, usually from 28.7 µM), actives largely listed as inhibitors
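Growth was read as firefly luciferase luminescence after a 48 h, 37 C, 5% CO2 exposure of compounds to reporter-bearing P. falciparum cultures (0.1% parasitemia, 2% hematocrit final) in Albumax-supplemented RPMI 1640.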
Sm TGR inh = blocks Schistosoma mansoni thioredoxin glutathione reductase. Potency, µM (titrated, usually from 114 µM), hits mostly inhibitors. purified TGR, DTNB reduction, TNB absorbance 405 nm. actives 3% (n = 360,000). Q962Y6; note: nearly all actives have a fitted effect of over 60% in size
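Kinetic colorimetric format: TGR-catalysed, NADPH-driven DTNB reduction monitored via TNB absorbance. Enzyme dispensed at 20 nM; compound exposure 15 min at room temperature before reaction start.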
AmpC detergent = blocks E. coli AmpC beta-lactamase in detergent assay | P00811 | AmpC hydrolysis of nitrocefin, absorbance 480 nm, 0.01% Triton | Potency, µM (titrated, usually from 114 µM), usual class: inhibitors | actives 0.041% (n = 370,000); note: nearly all actives have a fitted effect of over 25% in size
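20 mM phosphate pH 7.0 + 0.01% (detergent screen) or 0.0001% Triton X-100; 5.3 nM AmpC reagent; cpd preinc 15 min RT; nitrocefin (800 uM stock) to start; A480 q20 s × 4 min; Activity was normalised to no-enzyme and no-compound control wells.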
Large screens that a line does not name were inactive. The list is not random: actives were taken first. Their share in the collection is about 12%. Unless noted, calls come from the whole dose curve; as a rule, active = well fitted curve in the direction sought with a large enough effect; inconclusive = small, poorly fitted or top-dose-only effect, or another doubt; inactive = no such curve, though single readings can be large; an effect the other way counts as inactive or inconclusive.

CCc1ccc(-c2nn(-c3ccccc3)cc2C2SCC(=O)N2Cc2ccco2)cc1 (stereo not drawn)	AmpC detergent inconclusive (no result: Pf growth 48h)
CCN(CC)S(=O)(=O)c1cccc(C(=O)NC2CCCCC2)c1	Pf growth 96h 1.7µM
N=c1n(CCN2CCOCC2)c2ccccc2n1CC(O)COc1ccccc1 (stereo not drawn)	none
CC(=O)NNc1nc(-c2ccc(NC(C)=O)cc2)cs1	Sm TGR inh 39.8µM
CCCn1nc2cc(C(=O)NC3CCc4ccccc43)ccc2c1OCC (stereo not drawn)	Pf growth 96h inconclusive, AmpC inh no detg 0.282µM, Pf growth 48h 11.7µM
COc1ccc(C2=C(Nc3ccccc3)c3ccccc3C2=O)cc1	Pf growth 48h 1.04µM, AmpC detergent inconclusive
CCc1nc2ccccc2n1Cc1ccccc1F	none (no result: Sm TGR inh)
COc1ccccc1N1CCN(CCCC(=O)c2ccc(F)cc2)CC1	none (no result: Pf growth 96h)
Cc1ccc(NC(=O)c2cc([N+](=O)[O-])ccc2NCc2cccnc2)cc1	Pf growth 96h inconclusive, Pf growth 48h 13.1µM
Cc1ccc(C(=O)O)cc1NC(=S)NC(=O)c1ccc([N+](=O)[O-])c(C)c1	Pf growth 96h inconclusive, Sm TGR inh 20µM
CCn1c(SCC(=O)Nc2ccc(Cl)cc2)nc2nc3c(cc2c1=O)CCCC3	Pf growth 96h 13µM, Pf growth 48h inconclusive, AmpC detergent inconclusive
Cc1ccc2ccc(C(Nc3ccccn3)c3ccccc3)c(O)c2n1 (stereo not drawn)	SARS PLP yeast 11µM, Sm TGR inh 2.8µM, AmpC detergent inconclusive (no result: Pf growth 48h)
COc1ccc(Cn2ccc3nc(C)c(C(=O)Nc4cc(C)cc(C)c4)cc3c2=O)cc1	none (no result: SARS PLP yeast, Pf growth 96h, AmpC inh no detg, Pf growth 48h)
Cc1ccc(NC(=O)C2CCCN(S(=O)(=O)c3ccc4c(c3)oc(=O)n4C)C2)cc1Cl (stereo not drawn)	none (no result: SARS PLP yeast, Pf growth 96h, AmpC inh no detg, Pf growth 48h)
O=C(Nc1ccncc1)c1cncc(Br)c1	none (no result: Pf growth 96h)
COC(=O)N1C/C=C\C(c2ccc(OC)cc2)N(Cc2ccc(F)cc2)C(=O)C1 (stereo not drawn)	Pf growth 96h inconclusive, Pf growth 48h inconclusive
COc1ccc(N2C(=O)[C@@H]3[C@H](C2=O)[C@H]2c4ccccc4C=CN2[C@@H]3C(=O)Nc2ccccc2)cc1	Pf growth 96h 9.28µM, AmpC detergent inconclusive (no result: Pf growth 48h)
O=C(Cc1ccc(-n2c(=O)c3sccc3n(CC(=O)Nc3ccccc3)c2=O)cc1)NCc1ccco1	none
CCOCCc1nn2c(=O)cc(COC(=O)CNC(=O)c3ccc(F)cc3)nc2s1	none (no result: SARS PLP yeast, Pf growth 96h, AmpC inh no detg, Pf growth 48h)
COc1ccc(-c2cc3nc(C)c(CCC(=O)N4CCN(c5ccc(F)cc5)CC4)c(C)n3n2)c(OC)c1	none (no result: SARS PLP yeast, Pf growth 96h, AmpC inh no detg, Pf growth 48h)
O=C(O)C1C2C=CC(C2)C1C(=O)NCc1cccs1 (stereo not drawn)	Pf growth 96h 4.1µM (no result: Sm TGR inh)
Cn1c(=O)c(=O)n(C)c2cc(N3CCCC3)c(NS(=O)(=O)c3ccc(Cl)cc3)cc21	Sm TGR inh 50µM
CC12C=CC3(O1)C(C(=O)N(c1ccccc1)C3C(=O)NC1CCCC1)C2C(N)=O (stereo not drawn)	none
NC(=O)C1CCN(C(=O)c2ccc(NS(=O)(=O)c3ccc(F)c(F)c3)cc2)CC1	none
O=C(NNC1=C(C(=O)C(F)(F)F)CCC1)c1ccc(Cl)cc1	Pf growth 96h 2.9µM, AmpC detergent inconclusive
CCCCNc1c(-c2ccc(SC3CCCCC3)c(OC)c2)nc2ccc(Cl)cn12	Pf growth 96h 2.08µM, Pf growth 48h 8.28µM, AmpC detergent inconclusive
O=C(Nc1ccc(Cl)cc1)OCCn1nnnc1C(c1ccccc1Cl)N1CCOCC1 (stereo not drawn)	Pf growth 96h inconclusive, Pf growth 48h 15µM
Cn1nc(C(C)(C)C)c([N+](=O)[O-])c1C(=O)Nc1cccc2ccccc12	Pf growth 96h 12µM, Pf growth 48h 12µM
Cc1ccc2ccc(S(=O)(=O)NCc3ccco3)cc2c1	Sm TGR inh 12.6µM
COC(=O)c1c(C)oc2c1cc(NS(=O)(=O)c1ccc(C(=O)O)cc1)c1ccccc12	Pf growth 96h inconclusive, Sm TGR inh 50.1µM
COc1ccccc1-c1noc(-c2ccc(N(C)Cc3ccccc3)c([N+](=O)[O-])c2)n1	none (no result: SARS PLP yeast, Pf growth 96h, AmpC inh no detg, Pf growth 48h)
CCCN1CNC(=S)N(Cc2ccccc2)C1	Pf growth 96h inconclusive

Source: PubChem BioAssay
